Test results reported in PubChem BioAssay.
Activity calls are given as the source filed them.

Assay: PSAC antagonists in infected red cells, primary screen, cell-based, P. falciparum Indochina, OD700, 18 h (AID 1157)
Details: P. falciparum Indochina infected erythrocytes, osmotic lysis OD700, 18 h; higher = more signal, called active from +8 up or from −8 down

Compound | z-score
O=C(NCCN1CCOCC1)[C@@H]1c2ccccc2C(=O)N(Cc2ccccc2Cl)[C@H]1c1ccc(CO)cc1 | 0.306 (inactive)
COC(=O)[C@@]1(Cc2ccc(F)cc2)[C@H]2c3cc(C(=O)N4CCCC4)n(Cc4ccc(C)c(F)c4F)c3C[C@H]2CN1C(=O)c1ccccc1 | 1.06 (inactive)
CCCCC(CC)C(O)C1C=CC2C(=O)N(c3ccccc3)C(=O)C2N1Nc1ccccc1F (centres undefined) | -1.57 (inactive)
[N-]=[N+]=Nc1ccccc1C[C@]1(C(=O)O)COC(c2ccc(OCCCO)cc2)=N1 | 0.935 (inactive)
CC(=O)NCCCC[C@@H]1NC(=O)[C@@H]2C[C@H](C(=O)NCCCCCN)[C@H](c3cccc(OCCO)c3)N2C1=O | -1.27 (inactive)
COc1ccc(C#Cc2ccc3c(c2)[C@]2(C(=O)N3)[C@H](c3ccc(OCCO)cc3)N3[C@H](c4ccccc4)[C@H](c4ccccc4)OC(=O)[C@H]3[C@@H]2C(=O)NC[C@H](O)c2ccccc2)cc1 | 1.08 (inactive)
CC(C)NC(=O)[C@@]1(C)c2ccccc2C(=O)N(Cc2ccc(OC(F)(F)F)cc2)[C@H]1c1ccc(CO)cc1 | 0.254 (inactive)
CCCC[C@@H](O)C1=C(COC)C[C@H]2C(=O)N(Cc3ccccc3)C(=O)[C@H]2[C@H]1CO | 0.133 (inactive)

Assay: modulators of S6 phosphorylation in cells, primary screen, cell-based, A549, cytoblot, luminescence, serum-stimulated (AID 1158);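 note: serum-stimulated A549 lung adenocarcinoma cells; signal is phosphorylated S6 detected by cytoblot immunostaining with HRP secondary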
Details: A549 phospho-S6 cytoblot, 5 h, higher = more signal

Compound | z-score
CCOC(=O)C[C@H]1[C@H](OC(=O)Cc2ccc3c(c2)OCO3)[C@@H](NC(=O)c2ccc3ccccc3n2)c2cc(OCCCO)ccc2N1C(=O)c1ccccc1 | -0.246
COc1ccc([Si](C)(C)[C@@H]2[C@@H](CC(=O)N(CCO)Cc3ccccc3)O[C@]3(C(=O)N(Cc4cccc(N5CCCCC5=O)c4)c4ccccc43)[C@H]2C)cc1 | 1.19
C=C[C@@H](OC)[C@H](OC(=O)Nc1ccc(OC)cc1)c1ccc(O)c(F)c1 | -0.012
CCCCCC1=C2CNC(C)(C(=O)OC)C=C2C(C)C1=O (centres undefined) | -0.628
O=C1NC(=O)C2C1C=CC(C(O)c1ccco1)N2Nc1ccc(Cl)cc1Cl (centres undefined) | -0.992
CCC#CCN(Cc1ccccc1Br)[C@H](/C=C/C1CC1)[C@@H](O)Cc1ccccc1 | 1.62
COc1ccc([Si](C)(C)[C@@H]2[C@@H](CC(=O)N3Cc4ccccc4C[C@H]3CO)O[C@]3(C(=O)N(Cc4ccc(N5C(=O)c6cccc7cccc5c67)cc4)c4ccccc43)[C@H]2C)cc1 | -0.297
[N-]=[N+]=Nc1ccccc1C[C@@]1(C(=O)NCCN2CCOCC2)N=C(c2ccc(OCCCO)cc2)O[C@@H]1c1ccccc1N=[N+]=[N-] | -0.26
CC1=C2[C@@H](CCc3ccccc3)OB(O)C[C@@H]2[C@@H]2C(=O)N(Cc3ccccc3)C(=O)[C@@H]2C1 | 0.433
CC1CC/C=C\[C@H]2OC34C=CCN(Cc5ccccc5)C(=O)[C@H]3N(C(CO)C(C)C)C(=O)[C@@H]4C2C(=O)O1 (some centres undefined) | -0.529
COc1cccc(C)c1NC(=O)O[C@H]1[C@H](OC(=O)Nc2ccc3c(c2)OCO3)[C@@H](OC(=O)Nc2ccc3c(c2)OCO3)[C@@H](OC)O[C@@H]1CO | -0.227
Cc1ccccc1C(O)C1C=CC2C(=O)NC(=O)C2N1Nc1ccccn1 (centres undefined) | -1.01
CCCCC(=C=CC[C@H](O)c1ccc(OCCO)cc1)CCO | -0.517
CC(c1ccccc1)C(O)C1C=CC2C(=O)N(C)C(=O)C2N1Nc1ccccc1 (centres undefined) | -0.945
C=CCC(OC(C)=O)[C@@H]1[C@@H](N(Cc2ccc(-c3cccc(C(F)(F)F)c3)o2)C(=O)Cc2ccc(OC)cc2)c2cc(OCCCO)ccc2N1C(=O)c1ccc(-c2ccccc2)cc1 (some centres undefined) | -0.199
Cc1ccc(S[C@]2(C(=O)NC(C)C)CC(=O)N(Cc3cc(C(F)(F)F)cc(C(F)(F)F)c3)[C@@H]2c2ccc(CO)cc2)cc1 | -0.768
CCOC(=O)C[C@H]1[C@H](OC(=O)c2cc3ccccc3oc2=O)[C@@H](NC(=O)CC(C)C)c2cc(OCCCO)ccc2N1C(=O)c1ccc2ccccc2n1 | -0.679
COc1ccc(CCNC(=O)[C@@]2(c3ccc([N+](=O)[O-])cc3)CC(=O)N(C3CCCCC3)[C@@H]2c2ccc(CO)cc2)cc1 | -0.112
C[C@@H]1NC(=O)[C@@H](Cc2ccccc2)NC(=O)[C@@]23C(=O)N[C@@H](Cc4ccccc4)C2[C@H](C)[C@@]2(C)O[C@H]2C3/C=C/C/C=C\CNC1=O (some centres undefined) | -0.177
CCC1=C2CN(Cc3ccccc3)[C@@H](C(=O)Cc3ccccc3)C2C=CCC1 (some centres undefined) | 0.492
N#Cc1ccc(NN2C(C(O)c3ccc(Br)cc3)C=CC3C(=O)N(c4ccccc4)C(=O)C32)cc1 (centres undefined) | 0.717
